Results on 13 compounds are retold here after PubChem BioAssay (NCI).

Holding throughout (assay): NCI-60 one-dose screen, 48 h (100 = growth as untreated, 0 = no growth, -100 = all killed)
Common to all, as to conditions: 10 µM unless noted

For experiment [1], the system named is SK-MEL-2 melanoma.
The test system of experiment [2] is EKVX NSCLC.
Experiment [3] concerns SN12C renal.
The subject of experiment [4] is UO-31 renal.
Experiment [5] relates to TK-10 renal.
Experiment [6] concerns ACHN renal.
The subject of experiment [7] is CAKI-1 renal.
The test system of experiment [8] is A498 renal.
The test system of experiment [9] is MOLT-4 leukemia.
Experiment [10] deals with CCRF-CEM leukemia.

The panel holds about 83,000 compounds, 20% with a hit somewhere; the sample as a whole holds those more often.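 A percent growth of 40 corresponds to 60% growth inhibition; 0 means no net growth; -100 means all cells died. Active threshold: below 10.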 Unmarked numbers belong to inactive results. Calls of active or inactive are those of the source.

`Cn1ccnc1C(=O)/C=C/c1ccc(C(=O)Nc2ccccc2O)cc1`: the growth in [1] is 78%; in experiment [2], 56.5%; in experiment [3] it was 12.6%; in experiment [4] it was 33.3%; in experiment [5], 107%; in experiment [6] it was 10.5%. The growth in [7] was 26.8%; in [8], 55.7%; in experiment [9], 17%.
For `C=C1C(=O)O[C@H]2[C@H]1CC/C(COC(=O)C(=O)c1cn(C)c3ccc(Cl)cc13)=C\CC[C@@]1(C)O[C@@H]21`, the growth in experiment [1] is -60.8% (active); in experiment [2], -59.5% (active); in experiment [3], -69% (active); in experiment [4], -93.5% (active); in [5], -91.1% (active); in [6] it was -91.8% (active). Also, the growth was -75.7% (active) in experiment [7], -96.9% (active) in experiment [8], -34.9% (active) in experiment [10] and -15.4% (active) in experiment [9].
On to `O=C1/C(=C/c2cccc(F)c2)CN(C(=O)C(Cl)Cl)C/C1=C\c1cccc(F)c1`, for which the growth in experiment [1] was -38.1% (active); in experiment [2] it was -7.73% (active); in experiment [3], -90.3% (active); in [4], -85.5% (active); in experiment [5], -78.8% (active); in experiment [6], -97.7% (active). The growth in experiment [7] was -75.6% (active); in [8], -80.1% (active); in experiment [9], -23.3% (active).
In the case of `CC/C=C\C[C@H](O)C/C=C1/C(=O)C=C[C@@H]1C/C=C\CCCC(=O)N(C)C`, the growth was 29% in experiment [1]; 22.9% in experiment [2]; -9.16% (active) in [3]; -81.3% (active) in experiment [4]; -6.21% (active) in experiment [5]; -85% (active) in experiment [6]. Moreover, the growth was -9.48% (active) in experiment [7], 50.2% in [8], 0.876% (active) in [10] and 6.69% (active) in experiment [9].
Regarding `CCCCCCCCCc1ccc(OCCOCCOCCOCCOCCOCCOCCOCCOCCO)cc1`, the growth in experiment [1] is 7.03% (active); in experiment [2], 15.5%; in [3] it was 13%; in [4], 12.8%; in [5], 23.1%; in experiment [6], 18.9%. Moreover, the growth in experiment [7] was 13.6%; in [8], -5.27% (active); in experiment [9], -17.6% (active).
Regarding `C=CC(=O)N1CCN(c2cccc(Oc3nccc(Nc4nnc(-c5ccc(Br)cc5)s4)n3)c2)CC1`, the growth is 54.7% in [1]; 93.9% in [2]; 78.7% in [3]; 66.7% in experiment [4]; 111% in experiment [5]; 72.9% in [6]. In addition, the growth in experiment [7] is 38.9%; in [8] it was 79.7%; in [9], 70.6%.
For `Nc1nc2ccccc2c2c(=O)c3cccc(Cl)c3sc12`, the growth is 108% in [1]; 83.8% in [2]; 82.4% in [3]; 75.4% in experiment [4]; 83.6% in experiment [5]; 86.8% in experiment [6]. Also, the growth in [7] is 79%; in experiment [8], 122%; in [9], 104%.
Turning to `COc1ccc(C2CC(c3ccc(Nc4nc(Nc5ccccc5)nc(Nc5ccccc5)n4)cc3)=NN2C(C)=O)cc1` (stereo unspecified), the growth in experiment [1] is 68.5%; in experiment [2], 132%; in experiment [3], 95.7%; in [4] it was 78.3%; in [5] it was 104%; in experiment [6] it was 100%. In addition, the growth in experiment [7] is 105%; in experiment [8], 95.5%; in experiment [9], 71.2%.
Consider `COc1cccc(/C=C2\COc3ccc(O)c(O)c3C2=O)c1`, for which the growth in [1] is 57.1%; in experiment [2], 60.2%; in experiment [3], -54.3% (active); in [4] it was -93.3% (active); in experiment [5] it was 21.5%; in experiment [6], -79.2% (active). Also, the results for the growth in [7], in [8] and in [9] were 0.272% (active), 111% and 2.08% (active), respectively.
For `C=C1C(=O)O[C@H]2[C@H]1CC/C(COC(=O)NCc1ccc(Cn3c(=O)sn(CCCCC)c3=O)cc1)=C\CC[C@@]1(C)O[C@@H]21`, the growth in experiment [1] was 76.3%; in experiment [2], 84.3%; in experiment [3], 22.8%; in [4], 6.58% (active); in experiment [5], 2.53% (active); in experiment [6], 26.5%. Besides, the figures for the growth in [7], in experiment [8] and in experiment [9] were 36.4%, 84.9% and -15% (active), respectively.
In the case of `CC1=C2[C@@H](CC1)[C@]1(C)O[C@@](C(C)C)(C[C@H]1OC(=O)[C@H](C)O)[C@H]2OC(=O)/C=C/c1ccccc1`, the growth in [1] was 80.6%; in [2] it was 66.1%; in [3], 45.7%; in experiment [4], 0.932% (active); in experiment [5] it was 90.1%; in experiment [6], 8.57% (active). The growth was 60.5% in [7], -66.1% (active) in [8], 85.8% in experiment [10] and 62.8% in experiment [9].
For `COc1ccc(/C=C(\C#N)n2nnc3cc(Cl)ccc32)cc1`, the growth in [1] was 26.1%; in experiment [2], 11.4%; in experiment [3], 11.7%; in experiment [4] it was 25.9%; in experiment [5], 25.6%; in experiment [6], 14.6%. Moreover, the results for the growth in experiment [7], in experiment [8] and in experiment [9] were 32.7%, -23.5% (active) and 14.2%, respectively.
In the case of `CC(C)c1ccc(-n2c(=S)[nH]c3sc4cc(O)ccc4c3c2=O)cc1`, the growth in experiment [1] was 121%; in experiment [2], 103%; in experiment [3], 99.5%; in [4], 77%; in experiment [5], 123%; in experiment [6], 99%. Further, the growth was 91.7% in experiment [7], 61.5% in [8], 103% in experiment [10] and 98% in experiment [9].
